Data taken from PubChem BioAssay AID2289 (National Center for Advancing Translational Sciences (NCATS), 2010).
The whole screen tested about 340,000 compounds, of which about 3,300 (0.97%) were called active. Another 9% or so got no clear call; they are omitted. Calls follow the shape of the dose curve; as a rule, active = well fitted inhibition curve with a large enough effect; inconclusive = small, poorly fitted or top-dose-only effect, or effect the other way; inactive = flat fitted curve, though single readings scatter. The list shows a part of the results.

experiment: qHTS Assay for Modulators of miRNAs and/or Inhibitors of miR-21; details: HeLa miR-21-FLuc reporter, luciferase luminescence, 48 h; actives lower the signal; also: nearly all actives have a fitted effect of over 55% in size
Summary of the method: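 HeLa miR-21-FLuc reporter line, endogenous miR-21; 2000 cells/well in DMEM/10% FBS; compound titration up to ~40uM final, 48 h, 37 degree Celsius; luciferase detection reagent, 15 min lysis, CCD luminescence.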
Potency is read from the fitted curve at half-maximal effect.

Potency, active:
O=C(NNC(=S)Nc1ccccc1Cl)c1ccccc1Br 0.927 µM
COc1ccc(C(=O)NCCc2c[nH]c3ccccc23)cc1 3.29 µM
COc1cc(N/N=C/c2ccc(N(C)C)cc2)ncn1 0.208 µM
COc1ccc(-c2csc(N=C(N)N)n2)cc1 8.26 µM
Cc1nn(-c2ccc(Br)cc2)c(=O)c2ccccc12 2.93 µM
O=C(NC12CC3CC(CC(C3)C1)C2)N1CCN(C(=O)c2ccco2)CC1 16.5 µM
Cc1ccc(Nc2nc(C3CC3)cs2)cc1 1.65 µM
O=C(Nc1ccccc1)Nc1ccc2ccccc2c1 2.93 µM
Cc1ccc2nc(N3C(=O)C(O)=C(C(=O)c4ccco4)C3c3cccs3)sc2c1 (configuration not stated) 5.21 µM
Cc1ccc(SCC(=O)Nc2ccc3c(c2)OCCO3)cc1 1.65 µM
CC(=O)c1ccc(NC(=O)c2ncn(-c3ccccc3)n2)cc1 5.85 µM
O=C(OC1CCCCC1)c1cc2ccccc2oc1=O 16.5 µM
COc1ccc(OCc2cc(C(=O)N3CCOCC3)no2)c(Cl)c1 2.07 µM
CN1CCN(c2nc(-c3cc4ccccc4o3)cs2)CC1 5.21 µM
CCc1ccc2nc(N3C(=O)C(O)=C(C(=O)c4ccco4)C3c3cccs3)sc2c1 (configuration not stated) 6.56 µM
C(=N\Nc1ccccn1)/c1ccc(N2CCOCC2)cc1 1.85 µM
CCOC(=O)COc1ccccc1C1Nc2ccccc2C(=O)N1c1cccc(Cl)c1 (configuration not stated) 5.85 µM
CC1=NN(C(N)=S)C(=O)C1N=Nc1ccc(C)c(Br)c1 (configuration not stated) 1.47 µM
Cc1ccc2nc(-c3ccc(NC(=O)C(C)N4C(=O)c5ccccc5C4=O)cc3)sc2c1 (configuration not stated) 1.17 µM
Cc1c(-c2nc(-c3ccc(C(F)(F)F)cc3)no2)n(C)oc1=O 0.293 µM
Cc1ccnc(Nc2nc(-c3ccc(O)c(O)c3)cs2)c1 4.65 µM
C=CCSc1ncc(C(=O)OCC)c(N)n1 16.5 µM
Cc1ccc2c(CSc3nnc4ccccn34)cc(=O)oc2c1C 13.1 µM
N=c1oc2ccccc2cc1C(=O)Nc1cccc(F)c1 0.165 µM
Cc1ccc(Nc2nc(-c3ccncc3)cs2)cc1 0.656 µM
Cc1ccc(OCC(=O)Nc2ccc3c(c2)OCO3)c([N+](=O)[O-])n1 7.36 µM
Cc1c(C(=O)N2C[C@@H](C)O[C@@H](C)C2)oc2c(F)cccc12 13.1 µM
O=C1NCC2=C1C(c1ccccc1)Nc1ccccc1N2 (configuration not stated) 14.7 µM
COc1cc(NC(=O)c2ccccc2Cl)ccc1NC(=O)c1ccco1 2.93 µM
COc1cccc(OCc2cc(C(=O)N3CCN(c4ccccc4OC)CC3)no2)c1 16.5 µM
COc1ccccc1OCCCn1c(=O)sc2ccccc21 9.27 µM
Cc1cc(C)n2nc(SCC3COc4ccccc4O3)nc2n1 (configuration not stated) 16.5 µM
COc1ccc2oc(=O)c(C(=O)N3CCN(c4ccccc4C)CC3)cc2c1 2.07 µM
CC(O)CNc1ncnc2cc(-c3ccc(F)cc3)sc12 (configuration not stated) 4.65 µM
Cc1cccc(Nc2nc3c(s2)CCCC3)c1 2.07 µM
CCC(C)c1ccc(OCc2ccc(C(=O)OC)o2)cc1 (configuration not stated) 4.65 µM
O=C(Nc1ccc2oc(-c3ccc4ccccc4c3)nc2c1)c1cccs1 1.04 µM
Cc1nc(N)sc1-c1csc(Nc2ncccn2)n1 2.93 µM
Cc1ccc2nc(-c3ccc(NC(=O)CN4C(=O)c5ccccc5C4=O)cc3)sc2c1 1.65 µM
CCCCSc1ncc(C(=O)OCC)c(N)n1 1.31 µM
O=C(O)c1ccc(N/N=C/c2ccc(-c3ccc(Cl)cc3Cl)o2)cc1 18.5 µM
CCc1ccc2oc(-c3cc(N)cc(C)c3O)nc2c1 2.93 µM
COc1cc(NC(=O)c2ccccc2Cl)ccc1NC(=O)c1cccs1 2.07 µM
Cc1ccc(S(=O)(=O)/N=C(/NNC(=O)c2cccc(Cl)c2)c2ccccc2)cc1 1.85 µM
COc1ccc(COc2ccc3ccc(=O)oc3c2)cc1 2.93 µM
O=[N+]([O-])c1ccccc1Nc1nc(-c2cccnc2)cs1 18.5 µM
Cc1ccc(NC(=O)NC(=O)N(C2CCCCC2)S(=O)(=O)c2ccccc2)cc1 16.5 µM
COc1ccc(/C(N)=N/OC(=O)C2CCCCC2)cc1 4.65 µM
O=C(NC(=S)Nc1ccccn1)c1ccco1 3.69 µM
Cc1nn(-c2ccc3ccccc3c2)c(=O)c2ccccc12 2.93 µM
O=C(O)c1ccc(N/N=C/c2ccc(-c3ccc(Br)cc3)o2)cc1 5.85 µM
CCOc1ccc(C2=NNC(c3cccs3)=Nc3ccc(OC)cc32)cc1OCC 18.5 µM
N#C/C(=C\c1c[nH]c2ccccc12)c1nnc2n1CCCCC2 18.5 µM
CCc1ccccc1NC(=O)CSc1nc(C)c(C(=O)Nc2ccccc2)c(-c2ccc(Cl)cc2)c1C#N 23.3 µM
Cc1ccc(NC(=O)Cc2noc3ccccc23)cc1 7.36 µM
CN(CC(=O)NCCc1ccccc1)Cc1ccco1 14.7 µM
Nc1ccccc1C(=O)NNC1=C(C(=O)C(F)(F)F)CCC1 5.21 µM
CCCCCNc1nc(-c2ccccc2)cs1 1.65 µM
O=C(Nc1nc(-c2cccs2)cs1)C1=COCCO1 2.33 µM
O=S(=O)(Nc1ccc2oc(-c3ccccc3)nc2c1)c1ccccc1 18.5 µM
C/C(=N\NC(=O)c1cccs1)C(C)(C)C 4.65 µM
COc1ccc(NC(=O)c2cc3ccccc3o/c2=N\NS(=O)(=O)c2ccc(C)cc2)cc1 3.29 µM
COc1ccc(Cl)cc1-c1nc(-c2ccc(NC(=O)c3cccs3)cc2)no1 7.36 µM
Cc1cccc(NC(=S)NNC(=O)c2ccc3c(c2)OCO3)c1 0.464 µM
CCCn1nnc(NC(=O)c2ccc3ccccc3c2)n1 4.14 µM
COc1ccc(N/C=C\C(=O)c2ccc3c(c2)OCO3)cc1OC 14.7 µM
COCCN1CCN(C(=O)c2cc(COc3cc(C)ccc3C)on2)CC1 11.7 µM
Cc1c(C(=O)NNC(=S)Nc2cccc(Cl)c2)nnn1-c1ccccc1 16.5 µM
CCCc1cc(C(=O)NNC(=S)Nc2cccc(C)c2)cs1 3.69 µM
COc1cccc(/C(C)=N/N=C(\C)c2cccc(OC)c2)c1 4.14 µM
CCOC(=O)C1=NN(c2ccc(Cl)cc2)C(=O)C1 6.56 µM
Cc1c(C(=O)OC2CCCC2C)[nH]c2c1C(=O)CCC2 (configuration not stated) 6.56 µM
CC(C)c1ccc(/C=C/C(=O)N2CCOCC2)cc1 2.93 µM
CNC(=O)/C(C#N)=C/c1ccc(-c2ccc(OC)cc2[N+](=O)[O-])o1 18.5 µM
Nc1nccc(/C=C/c2ccc(Cl)cc2)n1 2.07 µM
Cc1ccc(-c2nnc3ccccc3c2C(=O)Nc2ccc(F)cc2)cc1 6.56 µM
COc1ccc(NC(=O)Nc2nnc(-c3ccco3)s2)cc1 0.927 µM
CCCCNC(=O)c1cc(-c2ccc(F)cc2)on1 3.29 µM
CCn1c(COc2ccccc2C)nc2ccccc21 9.27 µM
Cc1csc2ncc(C(=O)NCCc3ccccc3)c(=O)n12 16.5 µM
O=C(Nc1cccc(F)c1)c1ccc(-c2ccccc2Cl)o1 2.93 µM
O=S(=O)(Nc1ccc(-c2nc3cccnc3s2)cc1)c1ccccc1F 13.1 µM
CC(=O)c1cccc(OCc2cc(C(=O)N(C)CCC3CCOCC3)no2)c1 16.5 µM
O=C(Nc1ccc2c(c1)CCC2)C1COc2ccccc2O1 (configuration not stated) 1.47 µM
COc1cccc(OCc2cc(C(=O)NCc3ccccn3)no2)c1 13.1 µM
COc1cccc2[nH]c(=O)c(-c3ccccc3)cc12 1.65 µM
Cc1cccc(NC(=O)c2cc(-c3cc(C)c(C)cc3O)n[nH]2)c1 0.736 µM
O=C(O)c1ccc(N/N=C/C(Br)=C/c2ccccc2)cc1 1.17 µM
CCn1cnc2cc(NCc3ccccc3Cl)ccc21 11.7 µM
Cc1nnc(NC(=O)c2cc3ccccc3o2)s1 8.26 µM
O=C(COc1ccccc1F)Nc1ccc2c(c1)OCCO2 1.17 µM
COc1ccc(-c2c(C)nn(-c3ccccc3)c2N)cc1 5.21 µM
Cc1nn(C(=O)c2cccs2)c(N)c1-c1ccccc1 5.21 µM
N/C(=N\OC(=O)c1cccs1)c1cccc(Br)c1 8.26 µM
Cn1cccc1C(=O)OCc1cc(Cl)cc2c1OCOC2 13.1 µM
Fc1ccc(/C=C/c2nnc(-c3cccs3)o2)cc1 2.07 µM
CC(=O)/C=C(\C)N=Nc1c(O)[nH]c2ccccc12 18.5 µM
C=CCn1c(SCC(N)=O)nnc1-c1cc2c(s1)CCC(CC)C2 (configuration not stated) 13.1 µM
Cc1ccc(C2=N/C(=C\N3CCCCC3)C(=O)O2)cc1 1.65 µM
O=C(c1cc(-c2cccc(Cl)c2)on1)N1CCCC1 3.69 µM
COc1ccc(NC(=O)c2cc(F)cc(F)c2)cc1Cl 9.27 µM
Cc1ccccc1-c1nnc(SCc2ccccc2)o1 5.21 µM
CCOC(=O)c1c(C)c(C(=O)NCCc2ccccc2)c(C)n1C 11.7 µM
O=C(Nc1ccc(CN2CCCCC2)cc1)Nc1ccccc1Cl 16.5 µM
O=C(NCc1ccccc1)C(=O)Nc1cccc(C(=O)O)c1 0.185 µM
COc1cc(/C=C/c2nc3ccccc3s2)cc(OC)c1O 13.1 µM
O=C(Nc1cc2c(cc1Br)OCCCO2)c1ccccc1 2.33 µM
